Measured values as given in PubChem BioAssay (NCATS).
Records with an inconclusive call do not appear. Values without a mark were called inactive. Active and inactive are the calls of the source. Calls come from the whole dose curve; as a rule, active = well fitted curve in the direction sought with a large enough effect; inconclusive = small, poorly fitted or top-dose-only effect, or another doubt; inactive = no such curve, though single readings can be large; an effect the other way counts as inactive or inconclusive.
Potency is the fitted concentration of half-maximal effect.

Experiment: BET inhibitor-based combinations targeting novel dependencies in MECOM-rearranged (r) AML: UCSD-AML1 cell line (AID 2202235); note: nearly all actives have a fitted effect of over 40% in size;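 for viability (% of control): plate controls were DMSO vehicle wells for no effect and blank wells for full effect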
Details: UCSD-AML1 AML cells viability, CellTiter-Glo, 48 h; series mostly up to 46 µM; viability (% of control): at the top concentration
Summary of the method: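 Cells were plated at 500 per well and exposed to each drug across an 11-point dose range for 48 hr at standard incubator conditions. Viability was read by CellTiter-Glo luminescence, and activity was expressed as AUC and per-cell-line Z-transformed AUC.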
In the case of O=C(NCc1ccncc1)C12C[C@H]3C[C@@H](C1)CC(c1ccc(Cl)cc1)(C3)C2, the “viability (% of control)” value is reported as 93.5%. In the case of CC(C)(O)CC[C@@H](O)[C@](C)(O)[C@H]1CC[C@@]2(O)C3=CC(=O)[C@@H]4C[C@@H](O)[C@@H](O)C[C@]4(C)[C@H]3CC[C@]12C, the “viability (% of control)” value is reported as 102%. In the case of CN(C)c1ccc(O)c2c1C[C@H]1C[C@H]3[C@H](N(C)C)C(=O)C(C(N)=O)=C(O)[C@@]3(O)C(=O)C1=C2O, the “viability (% of control)” value is reported as 106%. In the case of CNC(=O)[C@H]1O[C@@H](n2cnc3c(NCc4cccc(I)c4)nc(Cl)nc32)[C@H](O)[C@@H]1O, the “viability (% of control)” value is reported as 78.1%. With NS(=O)(=O)c1ccc(NC(=S)N2CCN(C/C=C/c3ccccc3)CC2)cc1 the “viability (% of control)” value was 103%. In the case of C/C(=C\C(=O)Nc1ccccc1C(=O)O)c1ccc2ccccc2c1, the “viability (% of control)” value is reported as 90.7%. For CO[C@H]1/C=C/O[C@@]2(C)Oc3c(C)c(O)c4c(O)c(c5c(c4c3C2=O)=NC2(CCN(CC(C)C)CC2)N=5)NC(=O)/C(C)=C/C=C/[C@H](C)[C@H](O)[C@@H](C)[C@@H](O)[C@@H](C)[C@H](OC(C)=O)[C@@H]1C, the “viability (% of control)” value was 116%. For NC(=O)c1cnc2[nH]ccc2c1NC1C2CC3C[C@H]1CC(O)(C3)C2 (some centres not stated), the Potency was 0.833 µM (active). With C=CC(=O)N1CCC[C@H](n2c(=O)n(-c3ccc(Oc4ccccc4)cc3)c3c(N)ncnc32)C1 the “viability (% of control)” value was 112%. In the case of COC(=O)C1=C(C)NC(c2ncc(F)cc2F)=N[C@@H]1c1ccc(F)cc1Cl, the “viability (% of control)” value is reported as 101%. In the case of C/C(O)=C(\C#N)C(=O)Nc1ccc(C(F)(F)F)cc1, the “viability (% of control)” value is reported as 110%. For CC(=O)Nc1ccc(C(=O)NC(C)(C)C)cc1, the “viability (% of control)” value was 91.1%. With CC[C@H](NC(=O)[C@H](C)NC)C(=O)N1C[C@@H](O)C[C@H]1Cc1c(-c2[nH]c3cc(F)ccc3c2C[C@@H]2C[C@H](O)CN2C(=O)[C@H](CC)NC(=O)[C@H](C)NC)[nH]c2cc(F)ccc12 the Potency was 0.332 µM (active). For COC(=O)N[C@H](C(=O)N1CCC[C@H]1c1ncc(-c2ccc(-c3ccc(-c4cnc([C@@H]5CCCN5C(=O)[C@@H](NC(=O)OC)C(C)C)[nH]4)cc3)cc2)[nH]1)C(C)C, the “viability (% of control)” value was 112%.

Experiment: BET inhibitor-based combinations targeting novel dependencies in MECOM-rearranged (r) AML: AML-191 cell line (AID 2202236; note: nearly all actives have a fitted effect of over 35% in size;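 for viability (% of control): plate controls were vehicle wells for no effect and wells without cells for full effect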)
Details: AML-191 viability, CellTiter-Glo luminescence, 48 h; series mostly up to 46 µM; viability (% of control): at the top concentration
Summary of the method: (§1)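 500 cells/well; 11-pt dose curve; 48 h, standard incubator; CellTiter-Glo luminescence after 15 min RT; DMSO/empty-well normalization; AUC plus Z-AUC (mean-centered within each line).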
In the case of CC(C)(O)CC[C@@H](O)[C@](C)(O)[C@H]1CC[C@@]2(O)C3=CC(=O)[C@@H]4C[C@@H](O)[C@@H](O)C[C@]4(C)[C@H]3CC[C@]12C, the “viability (% of control)” value is reported as 74%. In the case of C[C@H](NC(=O)C(=O)Nc1ccccc1C(C)(C)C)C(=O)N[C@@H](CC(=O)O)C(=O)COc1c(F)c(F)cc(F)c1F, the Potency is reported as 20.9 µM (active). For CCNc1cc(NC2CCC(O)CC2)nc(Nc2ccc3c(ccn3Cc3ccccc3)c2)n1 (configuration not stated), the “viability (% of control)” value was 52.2%. In the case of CNC(=O)[C@H]1O[C@@H](n2cnc3c(NCc4cccc(I)c4)nc(Cl)nc32)[C@H](O)[C@@H]1O, the “viability (% of control)” value is reported as 59.8%. For CNC(=O)CCc1cc(-c2ccc(-c3ccc(C(F)(F)F)cc3)cc2)n(-c2ccc(N3CCNCC3)cc2)n1, the Potency was 5.9 µM (active). With CO[C@H]1/C=C/O[C@@]2(C)Oc3c(C)c(O)c4c(O)c(c5c(c4c3C2=O)=NC2(CCN(CC(C)C)CC2)N=5)NC(=O)/C(C)=C/C=C/[C@H](C)[C@H](O)[C@@H](C)[C@@H](O)[C@@H](C)[C@H](OC(C)=O)[C@@H]1C the Potency was 18.6 µM (active). With COC(=O)C1=C(C)NC(c2ncc(F)cc2F)=N[C@@H]1c1ccc(F)cc1Cl the “viability (% of control)” value was 105%. For COC1=C(OC)C(=O)C(CCCCCCCCCCO)=C(C)C1=O, the Potency was 18.6 µM (active). With NC(=O)c1cccc2c(NC(CN3CCC3)c3ccc(Cl)c(C(F)(F)F)c3)ncnc12 (configuration not stated) the Potency was 20.9 µM (active). In the case of CC(=O)Nc1ccc(C(=O)NC(C)(C)C)cc1, the “viability (% of control)” value is reported as 90.3%. In the case of CC[C@H](NC(=O)[C@H](C)NC)C(=O)N1C[C@@H](O)C[C@H]1Cc1c(-c2[nH]c3cc(F)ccc3c2C[C@@H]2C[C@H](O)CN2C(=O)[C@H](CC)NC(=O)[C@H](C)NC)[nH]c2cc(F)ccc12, the Potency is reported as 0.742 µM (active). In the case of COc1cc2c(cc1O)CCN[C@]21CS[C@@H]2c3c(OC(C)=O)c(C)c4c(c3[C@H](COC1=O)N1[C@@H]2[C@H]2c3c(cc(C)c(OC)c3O)C[C@@H]([C@@H]1O)N2C)OCO4, the Potency is reported as 0.0096 µM (active).

Experiment: BET inhibitor-based combinations targeting novel dependencies in MECOM-rearranged (r) AML: AML-194 cell line (AID 2202237; note: nearly all actives have a fitted effect of over 40% in size;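 for viability (% of control): plate controls were vehicle wells for no effect and wells without cells for full effect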)
Details: AML-194 (MECOM-r AML) viability, CellTiter-Glo, 48 h; series mostly up to 46 µM; viability (% of control): at the top concentration
Summary of the method: as §1
For CC(C)(O)CC[C@@H](O)[C@](C)(O)[C@H]1CC[C@@]2(O)C3=CC(=O)[C@@H]4C[C@@H](O)[C@@H](O)C[C@]4(C)[C@H]3CC[C@]12C, the “viability (% of control)” value was 101%. In the case of CNC(=O)[C@H]1O[C@@H](n2cnc3c(NCc4cccc(I)c4)nc(Cl)nc32)[C@H](O)[C@@H]1O, the “viability (% of control)” value is reported as 69.4%. With NS(=O)(=O)c1ccc(NC(=S)N2CCN(C/C=C/c3ccccc3)CC2)cc1 the “viability (% of control)” value was 101%. With CNC(=O)CCc1cc(-c2ccc(-c3ccc(C(F)(F)F)cc3)cc2)n(-c2ccc(N3CCNCC3)cc2)n1 the Potency was 7.42 µM (active). For C/C(=C\C(=O)Nc1ccccc1C(=O)O)c1ccc2ccccc2c1, the “viability (% of control)” value was 89.8%. For COC(=O)C1=C(C)NC(c2ncc(F)cc2F)=N[C@@H]1c1ccc(F)cc1Cl, the “viability (% of control)” value was 91.3%. For Cc1onc(-c2ccccc2)c1-c1ccc(S(N)(=O)=O)cc1, the “viability (% of control)” value was 96%. For NC(=O)c1cccc2c(NC(CN3CCC3)c3ccc(Cl)c(C(F)(F)F)c3)ncnc12 (configuration not stated), the Potency was 16.6 µM (active). With CCCCOc1ccc(CC(=O)NO)cc1 the Potency was 23.5 µM (active). With CC(=O)Nc1ccc(C(=O)NC(C)(C)C)cc1 the “viability (% of control)” value was 96.6%. For CC[C@H](NC(=O)[C@H](C)NC)C(=O)N1C[C@@H](O)C[C@H]1Cc1c(-c2[nH]c3cc(F)ccc3c2C[C@@H]2C[C@H](O)CN2C(=O)[C@H](CC)NC(=O)[C@H](C)NC)[nH]c2cc(F)ccc12, the Potency was 1.18 µM (active).
